Measured values: PubChem BioAssay AID1851 (National Center for Advancing Translational Sciences (NCATS), 2009)
Among all 16,000 compounds or so, about 2,600 (16%) were called active. Not shown: some 20% with an inconclusive outcome. These entries were drawn from the full list. Unmarked numbers belong to inactive results. Calls follow the shape of the dose curve; as a rule, active = well fitted curve in the direction sought with a large enough effect; inconclusive = small, poorly fitted or top-dose-only effect, or effect the other way; inactive = no such curve, though single readings can be large or run the other way.

Molecular target: Cytochrome P450 2D6 (Homo sapiens) (UniProt P10635)
Sequence (P10635 whole entry, looked up): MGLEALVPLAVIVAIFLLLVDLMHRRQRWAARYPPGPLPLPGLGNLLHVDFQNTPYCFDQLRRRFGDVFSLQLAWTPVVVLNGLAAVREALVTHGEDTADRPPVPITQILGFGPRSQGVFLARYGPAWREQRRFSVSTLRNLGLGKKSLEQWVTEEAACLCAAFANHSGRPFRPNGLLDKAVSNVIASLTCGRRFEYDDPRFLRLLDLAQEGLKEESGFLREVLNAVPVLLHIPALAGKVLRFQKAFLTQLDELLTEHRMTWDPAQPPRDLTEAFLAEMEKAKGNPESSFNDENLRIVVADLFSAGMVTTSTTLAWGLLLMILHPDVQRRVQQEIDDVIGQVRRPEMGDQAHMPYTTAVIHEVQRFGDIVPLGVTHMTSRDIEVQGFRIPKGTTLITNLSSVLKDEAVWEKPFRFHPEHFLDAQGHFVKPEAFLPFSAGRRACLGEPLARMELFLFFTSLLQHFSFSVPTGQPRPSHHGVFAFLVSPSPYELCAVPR
Assay: Cytochrome panel assay with activity outcomes
Conditions: recombinant CYP, pro-luciferin dealkylation, luminescence, p450-cyp2d6; series mostly up to 57.1 µM
% is scaled to controls: 0 for no effect and ±100 for the full control effect.

Row | SMILES | AC50 | activity, negative = inhibition
1 | O=C(NCC(c1cccnc1)N1CCOCC1)Nc1ccccc1 (stereo unspecified) | inactive | 
2 | COc1cc(CNCc2cccs2)cc(Br)c1OC | 0.0562 µM (active) | 
3 | CC(C)C[C@H](NC(=O)N1CCCCCC1)C(=O)N[C@H](Cc1cn(C)c2ccccc12)C(=O)N[C@H](Cc1ccccn1)C(=O)O | inactive | 
4 | O=C(O)CNc1ccc(C(=O)O)cc1 |  | 8.05% [at 11.4 µM]
5 | CC(C)NC(=O)N1CCC2(CC1)CCN(S(C)(=O)=O)CC2 | 15.8 µM (active) | 
6 | O=C(Cc1ccccc1)NC1CCN(S(=O)(=O)c2ccc(C(=O)O)cc2)CC1 | inactive | 
7 | Cn1nnnc1SCC(=O)Nc1ccccc1[N+](=O)[O-] | inactive | 
8 | Nc1nc(=S)[nH]c2c1C1(CCCC1)Cc1ccccc1-2 | inactive | 
9 | COc1ccc2cc(C)c3nnc(SCC(=O)Nc4nc(-c5ccccc5)cs4)n3c2c1 | inactive | 
10 | CCCCSCc1nc2nc(Cl)c(Cl)nc2[nH]1 |  | -12.2% [at 11.4 µM]
11 | N#Cc1cccc(-c2nc(NCCN3CCOCC3)c3ccccc3n2)c1 | 7.94 µM (active) | 
12 | CS(=O)(=O)N1CCC2(CCN(c3ccccc3)CC2)CC1 | inactive | 
13 | O=C(Nc1nc(-c2ccccc2)cs1)c1ccc(Br)o1 | inactive | 
14 | CN=C1S/C(=C\c2ccc(Sc3ccc(Cl)cc3)o2)C(=O)N1C | inactive | 
15 | O=C(Nc1cccnc1)c1ccc(COc2cc(Cl)ccc2Cl)o1 | 15.8 µM (active) | 
16 | Cc1nc(SCC(=O)Nc2ccc(N3CCOCC3)cc2)nc(C)c1C | inactive | 
17 | Cc1cnn(CCC(=O)NNC(=S)Nc2ccc(F)cc2)c1 | inactive | 
18 | NCCNC(=O)c1ccc(Cl)cc1 | inactive | 
19 | COc1ccccc1-c1cncnc1NCCc1cnc[nH]1 | 10 µM (active) | 
20 | CCC(C#CCN1CCCCC1)(CC)OCCC#N | inactive | 
21 | O=C(O)NCC1CCCCC1 (tested in a mixture with another compound) | 3.98 µM (active) | 
22 | Cc1ccc(S(=O)(=O)NC(=O)CSc2nc3ccccc3s2)cc1 | inactive | 
23 | CC(C)(C)C(=O)NC(c1ccc(Cl)cc1)[C@]1(C)C[C@H]1C1CCCCC1 (stereo partly specified) | inactive | 
24 | N#Cc1cccc(-c2nccc(NCc3cccs3)n2)c1 | 20 µM (active) | 
25 | CCC(=O)O[C@H](CC(=O)O)C[N+](C)(C)C | inactive | 
26 | O=C(O)C/C(=C\c1ccco1)C(=O)O |  | 1.84% [at 11.4 µM]

Row | SMILES | AC50 | activity, negative = inhibition
27 | CCNC(=S)N1CCC(NC(=O)C2CCCCC2)CC1 | inactive | 
28 | Nc1nc2c(ncn2COC(CO)CO)c(=O)[nH]1 | inactive | 
29 | COc1ccc(-n2c(=O)c(-c3cn(C)c4ccccc34)nc3cnc(OC)nc32)cc1 | inactive | 
30 | Fc1cc(Br)ccc1NC(=S)NCCc1ccccc1 | 20 µM (active) | 
31 | Cn1c(=O)c(-c2cccs2)nc2cnc(Oc3ccccc3)nc21 | inactive | 
32 | Cc1ccc(CS(=O)(=O)CCC(=O)N2CCOCC2)cc1 | inactive | 
33 | CSc1nsc(SCc2ccc(Cl)cc2)n1 | inactive | 
34 | CO[C@@H]1COC(=O)[C@H](C)NC(=O)C/C=C\[C@@H](C)[C@@H](NS(=O)(=O)c2ccc(C)cc2)COC(=O)C/C=C\[C@@H]1C |  | 5.57% [at 11.4 µM]
35 | CCc1nnc(NC(=O)CSc2nc(C3CCCCC3)nc3ccccc23)s1 | inactive | 
36 | N[C@H](C(=O)O)[C@@H]1C[C@@H]1C(=O)O | inactive | 
37 | Nc1c(S(N)(=O)=O)cc(S(N)(=O)=O)cc1S(N)(=O)=O |  | 18.8% [at 11.4 µM]
38 | CC(C)(CO)Cc1cc(C(C)(C)C)c(O)c(C(C)(C)C)c1 | inactive | 
39 | Cc1cccc(CNc2ncnc3ccc(-c4ccoc4)cc23)c1 | 10 µM (active) | 
40 | COCC(=O)N1CCC2(CCN(Cc3ccncc3)CC2)CC1 | 6.31 µM (active) | 
41 | CC(C)(C)NC(=O)COC(=O)c1cncc(Br)c1 | inactive | 
42 | O=C(CN1C(=O)C2C3C=CC(C3)C2C1=O)Nc1ccc2c(c1)OCCO2 (stereo unspecified) | inactive | 
43 | CCC(C)NC(=O)C1c2cc(OC)c(OC)cc2C(=O)N(C)C1c1cccs1 (stereo unspecified) | inactive | 
44 | Cc1nn(C)c(Oc2cccc(Cl)c2)c1C=O | inactive | 
45 | COc1ccc(-n2c(N)c(C(=O)NCc3ccco3)sc2=S)cc1 | inactive | 
46 | C/C(=N\Nc1nnc(-c2ccccc2)c(-c2ccccc2)n1)c1cccc([N+](=O)[O-])c1 | inactive | 
47 | Cc1ccc(NC(=O)C2CCN(S(=O)(=O)c3c(C)n[nH]c3C)CC2)nc1 | inactive | 
48 | COc1ccc(O)c(/C=N/NC(=O)c2ccc(OCc3cccc(Br)c3)cc2)c1 | inactive | 
49 | CC1(C)CC(=O)C2=C(C1)N(Cc1cccnc1)C(=O)C2(NC(=O)c1cccnc1)C(F)(F)F (stereo unspecified) | inactive | 
50 | O=C(O)c1nnsc1COCc1ccccc1 |  | 7.15% [at 11.4 µM]
51 | Cc1ccc(C(=O)N/N=C/c2sc(=O)n(Cc3cccc(C(=O)O)c3)c2Cl)cc1 | inactive | 
